Screening results from PubChem.
Sampled rows, rich in hits. Any-hit rate of the full collection: about 19%.
AMA1-RON2 inh = qHTS for Inhibitors of AMA1-RON; Towards Development of Antimalarial Drug Lead: Primary Screen | Plasmodium falciparum AMA1 (3D7) - RON2 peptide interaction | AlphaScreen AMA1-biotinylated RON2 peptide binding | Potency, µM (top dose mostly 58.2 µM), for inactives: at the top dose activity change, negative = inhibition, usual class: inhibitors | 0.2% of 360,000 active | AID 720542, 2013;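 note: potency is the fitted concentration of half-maximal effect; 0% = vehicle wells and -100% = peptide control; nearly all actives have a fitted effect of over 45% in size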
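AMA1 (3D7) with his tag at 25 nM final met compounds first, then biotinylated RON2 peptide at 25 nM; detection used donor plus acceptor beads, 10 µg/mL apiece, read by AlphaScreen after 30 min at room temperature.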
SARS PLpro yeast = qHTS of Yeast-based Assay for SARS-CoV PLP; S. cerevisiae expressing SARS-CoV PLpro, growth rescue; Potency, µM (highest dose often 32.9 µM), for inactives: top-dose activity, positive = growth rescue, hits mostly activators; 0.19% of 330,000 active; calls by dose curve; note: potency is the fitted concentration of half-maximal effect; 0% is about no effect; nearly all actives have a fitted effect of over 55% in size
Pf growth 48h = Primary qHTS for delayed death inhibitors of the malarial parasite plastid, 48 hour incubation; AID 504832, 2011; P. falciparum luciferase growth in erythrocytes, 48 h; 5.9% of 310,000 active; Potency, µM (highest dose often 28.7 µM), without a hit: at the highest dose activity change, negative = inhibition, usual class: inhibitors; note: potency is the fitted concentration of half-maximal effect; % is set by controls: 0 for no effect and ±100 for the full control effect
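Here the parasites carry a stable luciferase gene and grow inside erythrocytes in Albumax-based RPMI medium with compound for one erythrocytic cycle. Activity is scored as loss of luminescent signal.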
Pf growth 96h = Primary qHTS for delayed death inhibitors of the malarial parasite plastid, 96 hour incubation; Potency, µM (doses to about 28.7 µM), for inactives: at the top dose activity change, negative = inhibition, hits mostly inhibitors; 6.9% of 320,000 active; P. falciparum luciferase reporter growth, 96 h; AID 504834, 2011; note: potency is the fitted concentration of half-maximal effect; % is set by controls: 0 for no effect and ±100 for the full control effect
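Erythrocytes infected with luciferase-expressing P. falciparum were dispensed at 2% hematocrit and 0.05% parasitemia (final), then incubated with compounds 96 hours at 37 C in 5% CO2. Luminescence after detection reagent addition reported growth.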
Cycloheximide cs = Cycloheximide Counterscreen for Small Molecule Inhibitors of Shiga Toxin. max response, %. 12% of 300,000 active. cell reporter, cycloheximide protein synthesis inhibition counterscreen; in the data active = max response mostly above about 13%, no sharp cut-off; inactive = mostly below about 14%; note: read at 38.3 µM for the half of the compounds with a filed dose; 0% is about no effect
Shiga toxin inh = A qHTS for Small Molecule Inhibitors of Shiga Toxin; Vero cells, Shiga toxin protein synthesis inhibition reporter; inhibition, % at 38.7 µM; 9.2% of 290,000 active; AID 2315, 2010; in the data active = inhibition mostly above about 28%, no sharp cut-off; inactive = mostly below about 43%; note: 0% is about no effect
* = called active by the depositor; i = inactive; ? = inconclusive; nt = not tested or not shown; + = active, no number; [ ] = dose if it differs, or a comment. Unless noted, calls come from the whole dose curve; as a rule, active = well fitted curve in the direction sought with a large enough effect; inconclusive = small, poorly fitted or top-dose-only effect, or another doubt; inactive = no such curve, though single readings can be large; an effect the other way counts as inactive or inconclusive.

SMILES	AMA1-RON2 inh	SARS PLpro yeast	Pf growth 48h	Pf growth 96h	Cycloheximide cs	Shiga toxin inh
CCCOCc1ccc(O)c2ncccc12	-60%	-17%	12µM*	4.7µM*	1	17
O=C(NNS(=O)(=O)c1ccc(F)cc1)c1ccc(O)cc1	-1%	18%	-5%	10µM*	-1	-10
COc1cccc(C(O)c2nc(-c3cccc(C(=O)O)c3)cs2)c1 (stereo not drawn)	-1%	nt	nt	nt	nt	nt
COc1ccc(OCc2cc(C(=O)N(C)Cc3nnc(C)o3)no2)c(Cl)c1	0%	-8%	119%	2%	29*	111*
COc1ccccc1NC(=O)C1C2C=CC(C2)C1C(=O)NCc1cccnc1 (stereo not drawn)	5%	-3%	2%	?	1	-10
CC1CC(OC(=O)CN2CCCCC2)CC(C)(C)C1 (stereo not drawn)	nt	0%	0%	8%	-2	-8
O=C(c1ccc(CS(=O)Cc2ccccc2Cl)o1)N1CCN(c2ccccn2)CC1 (stereo not drawn)	13%	-2%	-28%	-11%	-2	-3
Cc1cc2c(s1)c1cnn(Cc3ccc(C(C)C)cc3)c(=O)c1n2C	nt	nt	nt	nt	-2	-3
O=C(Nc1ccccc1)C1=C[C@@H](c2ccccc2)C[C@@H](OCc2ccc(CO)cc2)O1	10%	-3%	32%	4%	57*	81*
COc1ccc(C2C(C(=O)Nc3ccccc3)=C(C)Nc3nc(CCCO)nn32)cc1 (stereo not drawn)	-4%	0%	-33%	13µM*	-4	-14
CC(=O)N1CCCN(Cc2cn(-c3ccc(C)cc3)nc2-c2cccc(C)c2)CC1	-2%	0%	9.3µM*	?	9	20
COCCn1c(SCC(=O)Nc2ccc(C(N)=O)cc2)nc2c([nH]c3ccccc32)c1=O	0%	-2%	21%	1%	-2	-7
CC1CC(=O)C=C(O)C1C(=O)OC(C)(C)C (stereo not drawn)	-1%	3%	6%	nt	-4	-18
CCCCNC(=O)CSc1nnc(C)c2c(C)n(-c3ccccc3)nc12	nt	nt	nt	nt	38*	74*
CC(C)CCn1c(COc2ccccc2)nn(CCC#N)c1=S	9%	-1%	-5%	1%	1	-2
O=C1c2ccccc2C(=O)N1CCCc1nc(-c2ccncc2)no1	-16%	17%	0%	19%	0	23
CCCCn1nnc(NC(=O)Cc2ccc(Cl)cc2)n1	-1%	-2%	12%	4%	5	1
CCCCn1c(O)c(C=NC2CCCCC2N)c(=O)[nH]c1=O (stereo not drawn)	109%	15%	-15%	nt	-3	13
Cc1cc(CNC(=O)Cc2c(F)cccc2Cl)nn1C	12%	2%	45%	nt	18*	34*
COc1ccc(/C(C)=N/NC(=S)NCCc2ccccc2)c(O)c1	19%	-4%	0.41µM*	?	0	-3
CC[n+]1c(/C=C(\C)SC)sc2ccccc21	1%	-2%	0.29µM*	?	-1	10
Cc1ccc(-c2cc(C(F)F)n3ncc(C(=O)Nc4ccc(S(=O)(=O)Nc5ccccc5C)cc4)c3n2)cc1	-4%	0%	1.9µM*	15µM*	10	-10
Cc1ccc(OCC(=O)Nc2ccncc2)c(C)c1	0%	-1%	31%	-5%	20*	23
Cc1ccc(S(=O)(=O)N2CCOCC2)cc1NC(=O)CNCC1CCCCC1	-3%	2%	6%	?	-3	-9
CC[n+]1c(/C=C(\C)OC)sc2ccccc21	-5%	0%	34%	-29%	1	-3
SMILES	AMA1-RON2 inh	SARS PLpro yeast	Pf growth 48h	Pf growth 96h	Cycloheximide cs	Shiga toxin inh
CCN(CC)S(=O)(=O)c1cccc(NC(=O)COC(=O)C2=COCCO2)c1	4%[11.6 µM]	-3%	-20%	-29%	nt	nt
CC(C)(Cc1cccc(CC(C)(C)C(=O)O)c1)C(=O)O	14%	11%	18%	?	-2	-7
S=C1NCCc2ccccc2C1c1ccccc1 (stereo not drawn)	36%	-3%	8.3µM*	?	-3	7
COCCCn1c(SCC(=O)NC2CCCC2)nnc1-c1ccco1	7%	21%	7%	0%	-2	-12
O=C1C(Cl)=C(N2CCCCCC2)C(=O)N1c1ccc(Br)cc1	84%	-2%	-29%	?	3	22
Cc1cc(C)nc(NC(=O)/C=C/c2ccccc2Cl)c1	-4%	-19%	-12%	49%	30*	32*
Cc1ccc(S(=O)(=O)Nc2c(C)n(C)n(-c3ccccc3)c2=O)cc1C(=O)NCc1ccccn1	21%	-1%	-13%	?	8	-7
C=CCNC(=O)COC(=O)COc1ccc(Cl)cc1	4%	0%	0%	2%	0	-13
Cc1cccc(/C=N/n2c(C)nnc2C)c1	-1%	5%	27%	2%	0	13
CC(C)CNC(=O)NC(=O)COC(=O)Cn1cnc2ccccc2c1=O	-8%	-1%	-27%	0%	-9	-6
N#CC1=C(Nc2ccc(Br)cc2)CCC1	-10%	1%	23%	100%	-1	23
O=c1c(Cl)c(NCc2ccccc2)cnn1C12CC3CC(CC(C3)C1)C2	13%	-12%	?	10µM*	5	15
CC(NC(=O)CN1C(=O)NC(Cc2ccccc2)(Cc2ccccc2)C1=O)C12CC3CC(CC(C3)C1)C2 (stereo not drawn)	-17%	-8%	nt	12µM*	1	-14
Cc1cc(C)c(C)c(S(=O)(=O)NCc2ccc(C(=O)N3CCCCC3)cc2)c1C	-4%	-38%	1µM*	0.41µM*	22*	39
O=C(O)c1ccccc1C(=O)N1N=C(c2ccccc2)CC1c1ccccc1O (stereo not drawn)	74%	4%	-17%	?	52*	67*
CN(CC1CCCN(CCc2ccc(Cl)cc2)C1)C(=O)C(=O)c1ccco1 (stereo not drawn)	1%	12%	-27%	69%	-1	23
Cc1cc(C(=O)NCCc2ccccc2)ccc1[N+](=O)[O-]	-3%	0%	188%	81%	55*	54*
COc1ccc(S(=O)(=O)N(C)c2ccc(C(=O)Nc3c(C)n(C)n(-c4ccccc4)c3=O)cc2)cc1	-2%	-3%	14%	1%	1	-9
OCCNCc1c(OCc2ccc(Cl)cc2)ccc2ccccc12	-9%	12%	0%[0.00184 µM]	-18%	-7	-3
